Results as given in PubChem BioAssay (Tox21).
A number with no mark means an inactive call. Records with an inconclusive call do not appear. Where a call stands in place of a potency, no number is given. Active and inactive are the calls of the source. Unless noted, calls come from the whole dose curve; as a rule, active = well fitted curve in the direction sought with a large enough effect in the repeat runs; inconclusive = weak or mixed curves; inactive = no such curve, though single readings can be large; an effect the other way counts as inactive or inconclusive.

Experiments:
[1] = Human pregnane X receptor (PXR) small molecule agonists, qHTS cell viability counter screen (AID 1346977); note: nearly all actives have a fitted effect of over 50% in size
In short: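 In each well, the PXR reporter HepG2 line was checked for viability: CellTiter-Fluor reagent added 23hr post-dosing, fluorescence read after 1hr incubation at 37C.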

[2] = Caspase-3/7 induction in HepG2 cells by small molecules, qHTS assay (AID 1346978); note: nearly all actives have a fitted effect of over 15% in size
In short: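 Wild-type HepG2 cells (2,000/well) were settled 5 h at 37 C, 5% CO2, then exposed to compounds in DMSO for 17 h. Caspase-3/7 activity was read by luminescence 30 min after adding Caspase-Glo 3/7 reagent at room temperature.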

[3] = Caspase-3/7 induction in CHO-K1 cells by small molecules, qHTS cell viability counter screen (AID 1346979); note: nearly all actives have a fitted effect of over 35% in size; note: potency is the fitted concentration of half-maximal effect
In short: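 Following a 5hr settling period, CHO-K1 cells at 1,500 per well received DMSO-dissolved compounds. Cell viability was quantified 16hr later by CellTiter-Fluor fluorescence, measured after 1hr with reagent at 37C.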

[4] = Caspase-3/7 induction in CHO-K1 cells by small molecules, qHTS assay (AID 1346980); note: nearly all actives have a fitted effect of over 15% in size
In short: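 Wild-type cells were seeded at 1,500 per well and settled 5 hr at 37 C, 5% CO2, then exposed to DMSO-dissolved compounds for 17 hr. Caspase-Glo 3/7 reagent was added, and luminescence was read after 30min at room temperature.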

[5] = Caspase-3/7 induction in HepG2 cells by small molecules, qHTS cell viability counter screen (AID 1346981); note: series mostly up to about 92 µM; nearly all actives have a fitted effect of over 30% in size
In short: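 In this quantitative HTS counter screen, compounds delivered in DMSO were left on unmodified HepG2 cells for 16 hr at 37 C. Viability was then determined fluorometrically with CellTiter-Fluor, in parallel with caspase-3/7 induction in the same wells.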

[6] = target: Nuclear receptor subfamily 1 group I member 2 (Homo sapiens) (UniProt O75469); assay: Human pregnane X receptor (PXR) small molecule agonists, qHTS assay (AID 1346982); note: nearly all actives have a fitted effect of over 35% in size; note: potency is the fitted concentration of half-maximal effect
Chain of Nuclear receptor subfamily 1 group I member 2 (Homo sapiens) (O75469 whole entry, looked up): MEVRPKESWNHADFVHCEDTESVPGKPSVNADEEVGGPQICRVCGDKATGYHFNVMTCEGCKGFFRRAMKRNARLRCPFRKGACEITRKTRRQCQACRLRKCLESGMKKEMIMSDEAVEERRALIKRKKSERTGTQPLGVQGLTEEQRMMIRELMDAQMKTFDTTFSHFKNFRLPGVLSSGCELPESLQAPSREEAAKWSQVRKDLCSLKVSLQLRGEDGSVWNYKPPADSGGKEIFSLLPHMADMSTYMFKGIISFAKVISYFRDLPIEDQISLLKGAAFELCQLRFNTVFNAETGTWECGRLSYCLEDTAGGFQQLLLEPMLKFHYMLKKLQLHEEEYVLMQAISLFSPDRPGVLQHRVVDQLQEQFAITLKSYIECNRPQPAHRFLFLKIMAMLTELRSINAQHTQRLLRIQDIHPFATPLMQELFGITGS
In short: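 Reporter HepG2 cells expressing PXR-Luc are cultured in charcoal-stripped FBS (5%), treated with compounds for 24 hr at 37 C, and assayed by ONE-Glo luminescence after 30 min at room temperature.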

[7] = target: Nuclear receptor subfamily 1 group I member 2 (Rattus norvegicus) (UniProt Q9R1A7); assay: Rat pregnane X receptor (rPXR) activation by small molecules, qHTS assay (AID 1346983); conditions: rPXR luciferase reporter cells, One-Glo luminescence, 24 h; max activation: hits give high values; note: nearly all actives have a fitted effect of over 20% in size
Chain of Nuclear receptor subfamily 1 group I member 2 (Rattus norvegicus) (Q9R1A7 whole entry, looked up): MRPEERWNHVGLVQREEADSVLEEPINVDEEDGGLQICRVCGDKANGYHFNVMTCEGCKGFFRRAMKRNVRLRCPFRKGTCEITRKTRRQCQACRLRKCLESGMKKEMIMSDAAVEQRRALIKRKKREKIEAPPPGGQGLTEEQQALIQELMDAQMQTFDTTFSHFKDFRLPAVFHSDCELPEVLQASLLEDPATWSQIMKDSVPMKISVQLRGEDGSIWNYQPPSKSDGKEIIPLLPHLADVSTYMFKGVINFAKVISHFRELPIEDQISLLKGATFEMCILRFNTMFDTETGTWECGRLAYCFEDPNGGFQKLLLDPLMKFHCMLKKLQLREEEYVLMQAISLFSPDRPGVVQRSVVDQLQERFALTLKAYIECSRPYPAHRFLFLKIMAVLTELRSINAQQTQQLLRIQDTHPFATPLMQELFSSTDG
In short: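 Cell-based rPXR luciferase reporter assay, 2,000 cells per well, rested 5hr at 37 C before compound addition in DMSO, then 24 hr at 37 C. One-Glo reagent was added and luminescence read after 30 min at room temperature.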

[8] = target: Nuclear receptor subfamily 1 group I member 2 (Homo sapiens) (UniProt O75469); assay: CYP3A4 induction through human pregnane X receptor (PXR) by small molecules, qHTS assay (AID 1346984); note: nearly all actives have a fitted effect of over 40% in size; note: potency is the fitted concentration of half-maximal effect
In short: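 Induction measured in HepG2-based DPX-2 cells co-expressing human PXR and a CYP3A4 promoter-driven luciferase. After a 24-hour compound exposure, cells received CYP3A4 luciferin substrate at 3uM final for 3 hours, and light output was then recorded.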

[9] = target: Nuclear receptor subfamily 1 group I member 2 (Homo sapiens) (UniProt O75469); assay: Human pregnane X receptor (PXR) activation by small molecules, qHTS assay (AID 1346985); note: nearly all actives have a fitted effect of over 40% in size
In short: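 DPX-2 cells (HepG2 co-transfected with a PXR response element and a CYP3A4-promoter luciferase construct) were seeded at 2,000 per well, rested 5 hr at 37C, then exposed to DMSO-dissolved compounds for 24 hr. Activation was read as luciferase luminescence.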

[10] = target: Cytochrome P450 2C9 (Homo sapiens) (UniProt P11712); assay: Cytochrome P450 Family 2 Subfamily C Member 9 (CYP2C9) small molecule antagonists: luciferase reporter qHTS assay (AID 1671198); note: nearly all actives have a fitted effect of over 50% in size; note: potency is the fitted concentration of half-maximal effect
Chain of Cytochrome P450 2C9 (Homo sapiens) (P11712 whole entry, looked up): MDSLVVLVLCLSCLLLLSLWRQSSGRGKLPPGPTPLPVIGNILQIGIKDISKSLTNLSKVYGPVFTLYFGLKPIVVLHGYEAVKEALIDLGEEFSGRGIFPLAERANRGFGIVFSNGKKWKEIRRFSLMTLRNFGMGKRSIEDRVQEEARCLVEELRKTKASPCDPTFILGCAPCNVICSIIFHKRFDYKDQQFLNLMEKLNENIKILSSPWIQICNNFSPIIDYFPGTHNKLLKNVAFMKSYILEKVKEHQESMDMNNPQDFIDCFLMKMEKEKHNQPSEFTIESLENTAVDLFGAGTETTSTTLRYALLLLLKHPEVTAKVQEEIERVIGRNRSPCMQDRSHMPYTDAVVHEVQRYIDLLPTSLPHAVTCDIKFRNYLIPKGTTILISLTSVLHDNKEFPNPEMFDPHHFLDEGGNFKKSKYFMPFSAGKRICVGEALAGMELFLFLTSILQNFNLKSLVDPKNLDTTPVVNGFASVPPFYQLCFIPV
In short: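 CYP2C9 activity was measured with a P450-Glo proluciferin substrate. Enzyme–substrate mix was held with compound for 10 min at room temperature, then NADPH regeneration solution was added for 1 h at 37C. Luciferin product was read as luminescence.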

[11] = target: Cytochrome P450 3A4 (Homo sapiens) (UniProt P08684); assay: Cytochrome P450 Family 3 Subfamily A Member 4 (CYP3A4) small molecule antagonists: luciferase reporter qHTS assay (AID 1671201); note: nearly all actives have a fitted effect of over 50% in size; note: potency is the fitted concentration of half-maximal effect
Chain of Cytochrome P450 3A4 (Homo sapiens) (P08684 whole entry, looked up): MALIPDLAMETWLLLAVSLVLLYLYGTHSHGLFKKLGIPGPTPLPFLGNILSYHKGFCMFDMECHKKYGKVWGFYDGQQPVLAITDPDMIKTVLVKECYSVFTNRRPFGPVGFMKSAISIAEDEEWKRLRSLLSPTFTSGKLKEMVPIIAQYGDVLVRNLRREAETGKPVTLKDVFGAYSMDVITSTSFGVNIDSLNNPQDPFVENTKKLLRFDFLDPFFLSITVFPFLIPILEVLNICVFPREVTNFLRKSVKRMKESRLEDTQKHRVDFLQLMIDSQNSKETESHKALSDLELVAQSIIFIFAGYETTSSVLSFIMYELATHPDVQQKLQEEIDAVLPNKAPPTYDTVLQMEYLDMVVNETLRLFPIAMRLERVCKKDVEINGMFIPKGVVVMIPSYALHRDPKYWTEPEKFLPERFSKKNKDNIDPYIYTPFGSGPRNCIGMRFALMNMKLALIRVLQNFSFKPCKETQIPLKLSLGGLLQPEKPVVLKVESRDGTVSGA
In short: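 CYP3A4 activity was followed with a P450-Glo proluciferin substrate. Test compounds in DMSO were preincubated 10 min; NADPH regeneration then ran 1 h, and light output was read 20 min after detection reagent.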

[12] = target: Cytochrome P450 2C19 (Homo sapiens) (UniProt P33261); assay: Cytochrome P450 Family 2 Subfamily C Member 19 (CYP2C19) small molecule antagonists: luciferase reporter qHTS assay (AID 1671197); note: nearly all actives have a fitted effect of over 65% in size; note: potency is the fitted concentration of half-maximal effect
Chain of Cytochrome P450 2C19 (Homo sapiens) (P33261 whole entry, looked up): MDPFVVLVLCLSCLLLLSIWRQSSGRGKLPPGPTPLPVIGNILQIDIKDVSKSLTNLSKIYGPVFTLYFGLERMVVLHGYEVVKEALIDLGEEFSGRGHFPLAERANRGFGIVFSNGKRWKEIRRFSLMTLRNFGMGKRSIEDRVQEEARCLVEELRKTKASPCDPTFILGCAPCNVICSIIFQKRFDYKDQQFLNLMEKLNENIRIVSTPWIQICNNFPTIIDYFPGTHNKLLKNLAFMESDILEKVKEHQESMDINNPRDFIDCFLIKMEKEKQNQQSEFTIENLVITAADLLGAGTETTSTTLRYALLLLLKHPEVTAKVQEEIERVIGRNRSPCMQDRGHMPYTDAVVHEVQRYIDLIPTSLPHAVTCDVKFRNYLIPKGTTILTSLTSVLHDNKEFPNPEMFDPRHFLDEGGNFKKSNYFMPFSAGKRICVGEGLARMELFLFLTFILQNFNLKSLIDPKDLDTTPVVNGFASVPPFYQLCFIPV
In short: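 Light output is proportional to CYP2C19 activity: proluciferin substrate is converted to luciferin, then detected by a luciferin detection reagent that also stops the 1 h, 37C NADPH-driven reaction. Ketoconazole serves as positive control.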

[13] = target: Voltage-gated inwardly rectifying potassium channel KCNH2 (Homo sapiens) (UniProt Q12809); assay: Human Ether-a-go-go-Related Gene (hERG) channel small molecule antagonists: fluorescence cell-based qHTS assay (AID 1671200); note: nearly all actives have a fitted effect of over 50% in size; note: potency is the fitted concentration of half-maximal effect
Chain of Voltage-gated inwardly rectifying potassium channel KCNH2 (Homo sapiens) (Q12809 whole entry, looked up): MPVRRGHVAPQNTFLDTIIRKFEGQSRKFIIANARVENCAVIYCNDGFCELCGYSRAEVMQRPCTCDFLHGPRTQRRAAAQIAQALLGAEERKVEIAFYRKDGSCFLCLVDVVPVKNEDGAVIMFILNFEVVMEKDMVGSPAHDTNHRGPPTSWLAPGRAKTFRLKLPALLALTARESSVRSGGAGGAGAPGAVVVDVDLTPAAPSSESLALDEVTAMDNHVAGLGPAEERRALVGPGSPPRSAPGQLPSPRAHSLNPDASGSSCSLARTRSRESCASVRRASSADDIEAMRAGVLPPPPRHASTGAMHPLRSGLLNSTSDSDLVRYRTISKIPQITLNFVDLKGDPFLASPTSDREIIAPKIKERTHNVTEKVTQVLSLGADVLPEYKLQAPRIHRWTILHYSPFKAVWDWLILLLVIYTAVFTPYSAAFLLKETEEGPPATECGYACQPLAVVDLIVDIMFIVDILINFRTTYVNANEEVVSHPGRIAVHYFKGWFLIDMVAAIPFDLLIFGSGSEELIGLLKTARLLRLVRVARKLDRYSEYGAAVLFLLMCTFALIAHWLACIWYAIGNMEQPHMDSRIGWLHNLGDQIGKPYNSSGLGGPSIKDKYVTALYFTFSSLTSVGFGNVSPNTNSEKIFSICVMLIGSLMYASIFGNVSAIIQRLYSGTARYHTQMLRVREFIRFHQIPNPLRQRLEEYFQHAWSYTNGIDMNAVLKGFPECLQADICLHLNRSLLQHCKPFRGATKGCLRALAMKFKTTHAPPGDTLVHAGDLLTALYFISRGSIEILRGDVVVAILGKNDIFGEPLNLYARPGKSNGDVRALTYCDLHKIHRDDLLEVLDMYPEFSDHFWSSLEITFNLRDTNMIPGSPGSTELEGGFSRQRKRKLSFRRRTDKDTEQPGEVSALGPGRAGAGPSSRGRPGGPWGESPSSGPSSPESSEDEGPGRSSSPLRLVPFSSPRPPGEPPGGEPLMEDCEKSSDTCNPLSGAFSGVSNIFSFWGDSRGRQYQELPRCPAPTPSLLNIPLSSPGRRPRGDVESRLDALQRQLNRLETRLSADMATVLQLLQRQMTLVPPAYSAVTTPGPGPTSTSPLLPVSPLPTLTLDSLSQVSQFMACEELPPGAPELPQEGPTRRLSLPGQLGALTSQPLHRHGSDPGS
In short: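 In this thallium-flux screen, overnight-cultured U2OS cells bearing the channel are dye-loaded in darkness for an hour, rested 10 min at room temperature, and then monitored kinetically at 480/540 nm for two minutes post-stimulus.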

[14] = target: Thyrotropin-releasing hormone receptor (Homo sapiens) (UniProt P34981); assay: qHTS assay to identify small molecule agonists of the thyrotropin-releasing hormone receptor (TRHR) signaling pathway (AID 1346891; calls by dose curve; note: series mostly up to about 58 µM)
Chain of Thyrotropin-releasing hormone receptor (Homo sapiens) (P34981 whole entry, looked up): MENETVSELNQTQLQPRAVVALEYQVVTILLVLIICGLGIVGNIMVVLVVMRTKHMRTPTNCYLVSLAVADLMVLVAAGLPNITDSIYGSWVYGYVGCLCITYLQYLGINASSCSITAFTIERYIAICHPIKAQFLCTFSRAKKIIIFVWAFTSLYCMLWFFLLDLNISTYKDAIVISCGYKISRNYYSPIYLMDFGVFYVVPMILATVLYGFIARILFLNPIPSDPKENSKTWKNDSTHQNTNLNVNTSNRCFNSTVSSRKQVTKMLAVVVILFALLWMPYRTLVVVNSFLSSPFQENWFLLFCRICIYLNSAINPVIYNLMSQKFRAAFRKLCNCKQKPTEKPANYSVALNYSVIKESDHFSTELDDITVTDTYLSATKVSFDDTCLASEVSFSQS
In short: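 Readout was intracellular calcium fluorescence in TRHR-Hek293 cells. Cells were incubated 18 h, dye-loaded 2 h at 37 °C, and treated with compound in agonist mode.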

[15] = target: Cytochrome P450 2D6 (Homo sapiens) (UniProt P10635); assay: Cytochrome P450 Family 2 Subfamily D Member 6 (CYP2D6) small molecule antagonists: luciferase reporter qHTS assay (AID 1671196); note: nearly all actives have a fitted effect of over 50% in size; note: potency is the fitted concentration of half-maximal effect
Chain of Cytochrome P450 2D6 (Homo sapiens) (P10635 whole entry, looked up): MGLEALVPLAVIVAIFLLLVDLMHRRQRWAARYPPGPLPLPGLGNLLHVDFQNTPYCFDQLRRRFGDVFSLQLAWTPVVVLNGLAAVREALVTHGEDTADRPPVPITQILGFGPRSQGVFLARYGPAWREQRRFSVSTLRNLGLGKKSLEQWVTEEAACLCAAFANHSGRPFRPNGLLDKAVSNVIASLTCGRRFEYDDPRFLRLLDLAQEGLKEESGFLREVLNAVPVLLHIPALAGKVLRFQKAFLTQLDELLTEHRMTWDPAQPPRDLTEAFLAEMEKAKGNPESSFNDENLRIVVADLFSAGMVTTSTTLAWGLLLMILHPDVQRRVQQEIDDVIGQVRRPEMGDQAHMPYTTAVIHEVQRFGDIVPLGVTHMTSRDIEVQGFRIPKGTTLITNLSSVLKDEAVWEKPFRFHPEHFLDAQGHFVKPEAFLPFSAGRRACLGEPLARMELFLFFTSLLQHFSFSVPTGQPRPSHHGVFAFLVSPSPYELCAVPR
In short: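 Test chemicals meet CYP2D6 plus proluciferin substrate (10 min, RT); NADPH regenerating solution then drives turnover for 1 h. Detection reagent halts the reaction; luminescence measured after 20 min.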

[16] = target: Cytochrome P450 1A2 (Homo sapiens) (UniProt P05177); assay: Cytochrome P450 Family 1 Subfamily A Member 2 (CYP1A2) small molecule antagonists: luciferase reporter qHTS assay (AID 1671199); note: nearly all actives have a fitted effect of over 50% in size; note: potency is the fitted concentration of half-maximal effect
Chain of Cytochrome P450 1A2 (Homo sapiens) (P05177 whole entry, looked up): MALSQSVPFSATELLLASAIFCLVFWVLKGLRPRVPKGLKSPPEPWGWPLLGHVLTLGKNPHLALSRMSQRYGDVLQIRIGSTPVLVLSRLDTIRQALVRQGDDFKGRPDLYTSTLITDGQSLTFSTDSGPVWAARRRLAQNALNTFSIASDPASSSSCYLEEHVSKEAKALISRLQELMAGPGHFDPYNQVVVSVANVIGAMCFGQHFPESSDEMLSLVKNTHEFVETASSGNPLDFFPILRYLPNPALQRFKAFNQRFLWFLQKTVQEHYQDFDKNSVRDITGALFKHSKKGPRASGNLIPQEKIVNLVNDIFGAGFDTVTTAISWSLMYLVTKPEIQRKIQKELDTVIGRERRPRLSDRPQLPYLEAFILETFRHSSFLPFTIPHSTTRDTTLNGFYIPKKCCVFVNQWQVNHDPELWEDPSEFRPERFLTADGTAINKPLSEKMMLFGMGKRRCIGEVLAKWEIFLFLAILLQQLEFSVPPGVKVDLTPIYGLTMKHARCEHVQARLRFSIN
In short: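 Steps: enzyme-substrate mix dispensed; test compounds and furafylline control pinned in; 10 min room temperature; NADPH regeneration solution added, 1 h; reaction stopped with luciferin detection reagent; luminescence read after 20 min.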

Row | Compound | Potency [1] | Potency [2] | Potency [3] | outcome [4] | Potency [5] | Potency [6] | max activation [7] [%] | Potency [8] | Potency [9] | Potency [10] | Potency [11] | Potency [12] | Potency [13] | Potency [14] | Potency [15] | Potency [16]
1 | C=CCc1cc(OC)c(O)c(C(=O)NCCO)c1 | inactive | inactive | inactive | inactive | inactive | inactive | -0.885 | inactive | inactive | inactive | inactive |  |  |  |  | 
2 | CCCCCCCCCCCCCCCCOP(=O)([O-])OCC[N+](C)(C)C | inactive | inactive | inactive | inactive | inactive | inactive | 0.239 | inactive | inactive | inactive | inactive | inactive | inactive |  |  | 
3 | COc1cc2c(cc1N)oc1ccccc12 |  | inactive |  | inactive | inactive | 27.9 µM (active) |  |  |  | 6.46 µM (active) | 7.25 µM (active) | 4.57 µM (active) | inactive | inactive | 7.25 µM (active) | 0.513 µM (active)
4 | CC1=C(O)C(=O)OC1C (stereo not drawn) |  | inactive | inactive | inactive | inactive | inactive |  |  |  | inactive | inactive | inactive |  | inactive | inactive | inactive
5 | NCCC(O)(P(=O)(O)O)P(=O)(O)O | inactive | inactive | inactive | inactive | inactive | inactive | -0.383 | inactive | inactive | inactive | inactive | inactive | inactive |  | inactive | 24.5 µM (active)
6 | CCCCC(=O)O[C@]1(C(=O)CO)[C@H](C)C[C@H]2[C@@H]3CCC4=CC(=O)C=C[C@]4(C)[C@@]3(F)[C@@H](O)C[C@@]21C | inactive | inactive | inactive | inactive | inactive | inactive |  | inactive |  | 17.4 µM (active) |  |  |  |  |  | inactive
7 | CC(=O)N[C@@H](CC(C)C)C(=O)O |  | inactive | inactive | inactive | inactive |  |  |  |  |  |  |  | inactive | inactive |  | 
8 | COc1cc(N)c(Cl)cc1C(=O)NC1CCN(Cc2ccccc2)CC1 |  | inactive | inactive | inactive | inactive | inactive | -4.93 | inactive | inactive | inactive | 1.55 µM (active) |  | 16.9 µM (active) | inactive | 0.0309 µM (active) | inactive
9 | NC(=O)Cc1cccc(C(=O)c2ccccc2)c1N | inactive | inactive | inactive | inactive | inactive | inactive |  |  |  | inactive | inactive | 34.7 µM (active) | inactive |  | inactive | 15.5 µM (active)
10 | CCOc1ccc(NS(=O)(=O)c2ccc(N)cc2)nn1 | inactive | inactive | inactive | inactive | inactive | inactive |  |  |  | inactive | inactive | 30.9 µM (active) | inactive |  | inactive | inactive
11 | Cc1cc2c(s1)Nc1ccccc1N=C2N1CCN(C)CC1 |  | inactive | 7.5 µM (active) | inactive |  | inactive | -3.7 | inactive | inactive |  | inactive | inactive | inactive | inactive | inactive | inactive
12 | Nc1ccc(Oc2ccc(N)c(N)c2)cc1 |  | inactive | 61.1 µM (active) | inactive |  | 19.3 µM (active) |  |  |  | 6.33 µM (active) | 3.56 µM (active) | 20 µM (active) | inactive | inactive | 5.64 µM (active) | 35.6 µM (active)
13 | Cc1cccc(C)c1NC(=O)CN1CCCCCC1 | inactive | inactive | inactive | inactive | inactive | 11.9 µM (active) | -0.265 | 14.1 µM (active) | inactive | inactive | inactive |  | inactive |  | 12.3 µM (active) | inactive
14 | Cc1ccc(C(C)C)cc1O | inactive | inactive | inactive | inactive | inactive | inactive |  |  |  | 15.9 µM (active) |  | 1.78 µM (active) | inactive |  | inactive | 22.4 µM (active)
15 | C[C@@H](N)C(=O)O | inactive | inactive | inactive | inactive | inactive | inactive | -2.77 | inactive | inactive |  | inactive |  |  |  | inactive | 
16 | C=O |  | inactive | inactive | inactive | inactive |  | -2.05 |  |  |  |  |  |  | inactive |  | 
17 | O=Cc1ccc(O)c(O)c1O |  | inactive |  | inactive |  | inactive |  |  |  |  | inactive | inactive | inactive | inactive |  | inactive
